An excerpt weighted towards active compounds, which were near 1.8% of everything screened.
MBD2 DNA inh: MBD2-methylated oligo binding inhibition | inhibition, % at 4.4 µM | Q9UBB5 | actives 0.31% (n = 370,000) | TR-FRET, MBD2 binding to methylated oligonucleotide | AID 686964; in the data active = inhibition above about 13%
Target sequence (Q9UBB5 whole entry, looked up): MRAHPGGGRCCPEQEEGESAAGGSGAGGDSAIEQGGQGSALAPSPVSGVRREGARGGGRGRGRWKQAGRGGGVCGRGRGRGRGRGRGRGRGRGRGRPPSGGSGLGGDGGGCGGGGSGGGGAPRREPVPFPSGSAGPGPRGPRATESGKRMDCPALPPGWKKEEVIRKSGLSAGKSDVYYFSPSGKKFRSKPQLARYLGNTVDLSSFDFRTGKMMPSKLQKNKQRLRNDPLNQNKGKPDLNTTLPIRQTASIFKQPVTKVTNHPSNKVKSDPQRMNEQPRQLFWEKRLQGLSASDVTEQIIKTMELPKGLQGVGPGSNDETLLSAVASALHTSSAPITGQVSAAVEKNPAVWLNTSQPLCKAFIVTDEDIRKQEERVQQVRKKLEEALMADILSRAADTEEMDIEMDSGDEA
UBC13 inh: human UBC13 polyubiquitination inhibition; UBC13 polyubiquitin chain formation, TR-FRET; inhibition, % at 20 µM; actives 0.47% (n = 330,000); AID 485273; in the data active = inhibition above about 45%, passing the limit was not always enough
Target sequence (P61088 whole entry, looked up): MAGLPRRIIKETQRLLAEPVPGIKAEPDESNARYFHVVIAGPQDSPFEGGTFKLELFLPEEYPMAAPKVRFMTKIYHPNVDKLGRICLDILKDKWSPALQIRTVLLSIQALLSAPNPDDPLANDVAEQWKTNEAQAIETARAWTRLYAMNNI
UHRF1 MBD2 ctr: blocks human UHRF1 binding to methylated DNA; inhibition, % at 4.4 µM; actives 0.75% (n = 370,000); UHRF1 binding to methylated oligo, TR-FRET; Q96T88; in the data active = inhibition above about 21%;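 note: UHRF1 SRA domain binding a hemimethylated CpG hairpin DNA probe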
Neddyl block: inhibitors of human cullin neddylation. P61081+Q13564. TR-FRET cullin neddylation, biochemical. calls only at 25 µM. actives 0.58% (n = 360,000); in the data active = inhibition above about 36%
Neddyl inh conf: cullin neddylation inhibition, confirmation. actives 13% (n = 1,800). calls only at 25 µM. AID 652217. TR-FRET cullin neddylation biochemical assay. shares compounds with Neddyl block; in the data active = inhibition above about 40%;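 note: neddylation substrate is the cullin 1 ring ligase complex with SKP2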
Of the large screens only hits and unclear results are named; the others gave an inactive call (follow-up assays come after a bar, where shown).

CCOc1ccc(Nc2nc3c(c(=O)[nH]2)CCC3)cc1	none
N#Cc1cc2c(=O)n3ccccc3nc2n(CCCn2ccnc2)c1=N	Neddyl block active | Neddyl inh conf inactive
O=C(CCC(=O)c1ccc(Cl)cc1)OCC(=O)c1ccccc1	none
O=C(Cn1cnc2c(NCc3ccccc3)ncnc21)NCc1ccc2[nH]ccc2c1	UHRF1 MBD2 ctr 24 (no result: UBC13 inh)
O=C(N/N=C/c1ccccn1)c1cc(-c2ccc3ccccc3c2)n[nH]1	none
O=c1ccc(/C=C/c2ccccc2)nn1Cc1ccccc1	Neddyl block active | Neddyl inh conf inactive
COc1ccc(Cl)cc1Nc1nc(N)c2ccccc2n1	Neddyl block active | Neddyl inh conf active
Cc1c(C(=O)Nc2nc3ccccc3[nH]2)oc2c(Cl)cccc12	none (not shown: Neddyl block)
CCOC(=O)N1CCC(NC(=O)C2=CCN(S(=O)(=O)c3ccc(F)cc3)CC2)CC1	none
Cc1ccc(OCc2ccc(C(=O)Nc3ccc(C(N)=O)cc3)o2)c([N+](=O)[O-])c1	UHRF1 MBD2 ctr 34
COc1cccc(/C=C/C(=O)OCC(=O)NCC2CCCCC2)c1OC	Neddyl block active | Neddyl inh conf inactive
COC(=O)c1cc(OC)c(OC)cc1NCC(=O)Nc1ccc(OC)c(OC)c1	none
N=c1c(S(=O)(=O)c2ccccc2)cc2c(=O)n3ccccc3nc2n1CCCN1CCOCC1	Neddyl block active | Neddyl inh conf inactive
COc1ccccc1N(CC(=O)NCCC1=CCCCC1)S(=O)(=O)c1ccccc1	none
COC(=O)/C(=C/Nc1cccc2ccccc12)[N+](=O)[O-]	none (not shown: Neddyl block)
COc1ccc(Oc2nc(C)cc(C)c2C#N)cc1	none
C=CCn1c(=N)c(S(=O)(=O)c2ccc(C)c(C)c2)cc2c(=O)n3ccccc3nc21	Neddyl block active | Neddyl inh conf inactive
Cc1noc(C)c1COc1ccccc1C(=O)NC(C)c1ccc(Cl)cc1 (centres undefined)	UHRF1 MBD2 ctr 32
N#Cc1cc(N2CCOCC2)nc2ccccc12	Neddyl block active | Neddyl inh conf inactive
CS(=O)(=O)N(Cc1ccc(Cl)cc1)c1ccc(C(=O)Nc2cccnc2)cc1	none
CN1CCc2c(sc3nc(SCC(=O)N4CCOCC4)nc(N)c23)C1	Neddyl block active | Neddyl inh conf inactive
S=C(NC1CCCCC1)N1CCN(Cc2ccccc2)CC1	UHRF1 MBD2 ctr 21.4
COc1ccccc1NC(=O)c1c([N+](=O)[O-])cnn1C	none
COc1ccc(C2(O)CC3CCC(C2)N3c2nc(C)cc(C)c2C#N)cc1 (centres undefined)	Neddyl block active | Neddyl inh conf inactive
Cn1cnc(S(=O)(=O)Nc2ccc(OC(F)F)cc2)c1	Neddyl block active | Neddyl inh conf inactive
CCCn1c(=O)[nH]c(=O)c2c1nc(-c1ccc(OC(F)F)c(OC)c1)n2CCOC	Neddyl block active | Neddyl inh conf inactive
O=C(CCCc1nc2ccccc2s1)N1CCN(S(=O)(=O)c2cccs2)CC1	none
CN(C(=O)Cc1csc(-c2ccccc2)n1)c1c(N)n(Cc2ccccc2)c(=O)[nH]c1=O	none
COC(=O)c1ccc(-c2ccc(/C=N/NC(=O)Cc3nnc(N)s3)o2)cc1	UHRF1 MBD2 ctr 32, Neddyl block active | Neddyl inh conf inactive
COC(=O)c1c(C(=O)OC)c2ccccn2c1C(=O)c1ccc([N+](=O)[O-])cc1	none
Oc1ccc(Br)cc1C=Nc1ccc2c3c(cccc13)CC2	Neddyl block active
O=C(Nc1cccc(S(=O)(=O)N2CCCCC2)c1)C1CC(=O)N(Cc2ccco2)C1 (centres undefined)	none
c1ccc(-c2cc(N3CCOCC3)nc3ccccc23)cc1	Neddyl block active | Neddyl inh conf inactive
CN(CC(=O)Nc1cccc(F)c1)C(=O)c1cc(-c2ccco2)nc2ccccc12	Neddyl block active
COc1ccccc1NS(=O)(=O)c1cccc(C(=O)N/N=C/c2ccc(N3CCOCC3)cc2)c1	Neddyl block active | Neddyl inh conf inactive
Cc1cc(C=O)c(C)c2c1[nH]c1ccccc12	Neddyl block active (no result: UBC13 inh) | Neddyl inh conf inactive
COc1ccc(/C=N/NC(=O)c2ccc(NS(=O)(=O)c3cccs3)cc2)cc1	none
COc1ccc([N+](=O)[O-])cc1NC(=O)C(C)Sc1nc(C)c(C)c(C)n1 (centres undefined)	UHRF1 MBD2 ctr 61
N#CC(C#N)=NNc1ccc([N+](=O)[O-])cc1	none
COCCNC(=O)/C(C#N)=C/c1ccc(-c2ccc(S(=O)(=O)N3CCOCC3)cc2)o1	UHRF1 MBD2 ctr 69.1
Cc1ccc2c(c1)COc1c3ccc(C(=O)NCCO)cc3nn1-2	Neddyl block active | Neddyl inh conf active
CN(Cc1nc2ccccc2[nH]1)C(=O)C1CCC(=O)N(C2CCCC2)C1 (centres undefined)	none
CCc1ccc(-c2csc(NC(=O)C3CC(=O)N(c4ccc5c(c4)OCCO5)C3)n2)cc1 (centres undefined)	Neddyl block active | Neddyl inh conf inactive
CCCn1c(=O)[nH]c(=O)c2c1nc(-c1ccccc1OC(F)F)n2CCOC	none
COc1ccc(/C=N/NC(=O)CCCCCNC(=O)c2ccccc2)cc1	none
COc1ccc(C(=O)NC2CC3CCCC(C2)N3Cc2ccccc2)c(OC)c1 (centres undefined)	Neddyl block active | Neddyl inh conf inactive
CCOC(=O)C1CCCN(Cc2ccc(OCc3ccccc3)c(OC)c2)C1 (centres undefined)	none
COc1ccc2ccc(=O)oc2c1CC(=O)C(C)C	Neddyl block active | Neddyl inh conf inactive
COc1ccc(OC)c(CCNC(=O)C2CCN(c3ncnc4c3nc3n4CCCCC3)CC2)c1	UHRF1 MBD2 ctr 26
CCCn1nc2cc(C(=O)NCc3ccc(OC(F)(F)F)cc3)ccc2c1OCC	none (not shown: Neddyl block)
N#Cc1c(F)cccc1N1CCOCC1	UHRF1 MBD2 ctr 52.9, Neddyl block active | Neddyl inh conf inactive
COc1ccc(NC(=O)c2cc3ccccc3cc2O)cc1	none
COc1cc(/C=C/c2nnc3c4ccccc4ncn23)cc(OC)c1OC	Neddyl block active | Neddyl inh conf inactive
CC(=O)Nc1cc(N2C(=O)CCC2=O)ccc1Cl	none
COc1ccc(-c2cc(C(F)(F)F)nc(-n3ccnc3)n2)cc1	Neddyl block active | Neddyl inh conf inactive
O=C(COC(=O)c1cc([N+](=O)[O-])ccc1N1CCCC1)Nc1ccccc1OC(F)F	none
Cc1nc(/C=C/c2ccccc2)cc(/C=C/c2ccccc2)n1	none
CCN(CC)CCOc1ncnc2c1oc1ccccc12	none
Cc1ccc(C(=O)Nc2scc(-c3ccccc3)c2C(=O)O)cc1	Neddyl block active
O=C(O)c1ccccc1NC(c1ccccc1)c1ccc2cccnc2c1O (centres undefined)	none (not shown: UBC13 inh, Neddyl block)
N#Cc1c2c(c(NCCOCCO)n3c1nc1ccccc13)CCCC2	Neddyl block active | Neddyl inh conf active
CC(C)(C)c1ccccc1OCCN1CCCC1	none
CCS(=O)(=O)Nc1ccc(C2=NN(S(=O)(=O)CC)C(c3cccs3)C2)cc1 (centres undefined)	Neddyl block active | Neddyl inh conf inactive
CCOC(=O)N=Nc1c(O)n(Cc2ccccc2)c2ccccc12	none

Screening results as filed in PubChem.
